Compound activity: PubChem BioAssay, several laboratories
IEC-6 tox: IEC-6 cytotoxicity, counter-screen for KLF5 inhibitors | luminescence viability | inhibition, % at 5 µM | 290,000 tested, 0.78% active; in the data active means inhibition above about 22%;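 further: 0% = plate median of test compound wells and 100% = cytotoxic reference compound wells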
APP 5UTR inh: APP translation inhibition; SH-SY5Y APP 5'UTR-luciferase reporter, luminescence; AID 1285; 190,000 tested, 0.82% active; inhibition, % at 2 µM;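 active means inhibition above a set limit, derived from the sample mean plus 3 SD, cut at about 45% in these data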
BaF3 parental: parental Ba/F3 viability inhibition as JAK2V617F counter-screen; CellTiter-Glo ATP luminescence; inhibition, % at 5.6 µM; 220,000 tested, 1.1% active; AID 1486;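 active means inhibition above a per-campaign cutoff, the mean inhibition of all tested compounds plus 3 SD, cut at about 27% in these data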;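 further: 0% = DMSO wells and 100% = JAK Inhibitor I control wells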
KLF5 inhibitor: inhibitors of KLF5 expression; DLD-1 KLF5 promoter-luciferase reporter, luminescence; inhibition, % at 5 µM; 290,000 tested, 0.23% active; AID 1700;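 active means inhibition above a per-plate limit of that plate's mean compound inhibition plus 3 SD, cut at about 60% in these data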;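 further: 0% = DMSO wells and 100% = LY294002 at 200 µM; higher means less KLF5 promoter-driven luciferase light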
aSyn UTR inh: MLPCN primary screen, SNCA 5' untranslated region | 300,000 tested, 0.82% active | AID 1813 | alpha-synuclein 5'UTR reporter, inhibitor activity | inhibition, % (tested at 7.5 µM); in the data active means inhibition above about 60%;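 further: H4 neuroglioblastoma cells stably carrying SNCA 5'UTR luciferase fusion; 0% = DMSO wells and 100% = positive control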
Ba/F3 V617F tox: reduce viability of Ba/F3 cells dependent on JAK2V617F; 220,000 tested, 1.1% active; inhibition, % at 5.6 µM; Ba/F3 EpoR-JAK2V617F viability, ATP luminescence;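 active means inhibition above the campaign mean plus 3 SD over all tested compounds, cut at about 24% in these data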;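 further: cytokine-independent growth of Ba/F3 cells driven by EpoR plus mutant JAK2; 0% = DMSO-treated cells and 100% = JAK inhibitor I control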
Numbers without * were called inactive. A selection: hits, their analogues and other compounds. The true share with any hit is near 2.2%.

For CCOc1cc(/C=N/NC(N)=S)cc(Br)c1OCc1ccccc1C the results were IEC-6 tox 2.7, APP 5UTR inh -18.6, BaF3 parental 27.5*, KLF5 inhibitor 11.1, aSyn UTR inh -73.7 and Ba/F3 V617F tox 10.8.
Screening CCOC(=O)/C=c1\s/c(=C\c2c(OC)ccc3ccccc23)c(=O)n1CC(=O)NCC1CCCO1 (centres undefined) returned IEC-6 tox 0.4, APP 5UTR inh -0.1, BaF3 parental 5.9, KLF5 inhibitor -5.7, aSyn UTR inh 70.8* and Ba/F3 V617F tox -0.8.
O=C(CNC(=O)N1CC(=O)Nc2ccccc21)NCCc1ccc(Cl)cc1 was read as IEC-6 tox 9.8, KLF5 inhibitor -18.4 and aSyn UTR inh 1.0.
`CC(NC(=O)Cn1c(NCCO)nc2ccccc21)C1CC2CCC1C2` (centres undefined) gave IEC-6 tox 3.3, APP 5UTR inh -1.4, BaF3 parental 4.6, KLF5 inhibitor -10.0, aSyn UTR inh -5.0 and Ba/F3 V617F tox 6.1.
For NC(N)=NC(N)=Nc1ccc(SC(F)(F)F)cc1 the results were IEC-6 tox 34.6*, APP 5UTR inh 15.9, BaF3 parental 67.1*, KLF5 inhibitor 12.1, aSyn UTR inh -0.4 and Ba/F3 V617F tox 75.1*.
`Cc1cc(CNC(=O)c2ccc3oc(C(C)C)nc3c2)nn1C` gave IEC-6 tox 3.3, KLF5 inhibitor 6.0 and aSyn UTR inh -6.3.
Cc1ccc(S(=O)(=O)NC(=O)NCC2CCN(S(=O)(=O)c3ccccc3)CC2)cc1 was read as IEC-6 tox 3.1, KLF5 inhibitor -13.3 and aSyn UTR inh -17.6.
Screening O=C(CN1CCN(S(=O)(=O)N2CCOCC2)CC1)Nc1cc(Cl)cc(Cl)c1 returned IEC-6 tox 2.0, KLF5 inhibitor 10.5 and aSyn UTR inh 35.3.
`CCOC(=O)c1ccc(Oc2cc(C)nc(Cl)n2)cc1` gave IEC-6 tox 0.5, BaF3 parental 0.0, KLF5 inhibitor 3.0, aSyn UTR inh 1.7 and Ba/F3 V617F tox -2.5.
COc1ccc(OCc2cc(-c3ccc(Cl)cc3)no2)cc1 was read as IEC-6 tox 2.5, APP 5UTR inh 6.3, BaF3 parental -0.3, KLF5 inhibitor 3.0, aSyn UTR inh -32.5 and Ba/F3 V617F tox -0.7.
Screening COc1ccc(Nc2oc(COc3ccc(C)cc3)nc2C#N)cc1 returned IEC-6 tox 0.4, APP 5UTR inh -2.4, BaF3 parental 4.3, KLF5 inhibitor -31.3, aSyn UTR inh 67.9* and Ba/F3 V617F tox 3.9.
Screening COc1ccc(/C=C2\CCc3ccccc3C2=O)cc1CN1CCOCC1 returned IEC-6 tox -8.8, BaF3 parental -1.6, KLF5 inhibitor -29.3, aSyn UTR inh 62.5* and Ba/F3 V617F tox -0.5.
Screening O=Nc1c2cc(-c3ccccc3)[nH]nc-2c2ccccc12 returned IEC-6 tox 3.3, APP 5UTR inh -100.9, BaF3 parental 10.1, KLF5 inhibitor -54.7, aSyn UTR inh 36.8 and Ba/F3 V617F tox 11.3.
Screening Cc1ccc(/C=N/NC(=O)c2cccnc2)o1 returned IEC-6 tox 3.3, APP 5UTR inh 10.8, BaF3 parental 2.5, KLF5 inhibitor -36.4, aSyn UTR inh -5.8 and Ba/F3 V617F tox -0.5.
Screening Cc1noc(C)c1S(=O)(=O)N1CCC(C(=O)NCCN2CCC(C)CC2)CC1 returned IEC-6 tox 1.2, APP 5UTR inh 61.1*, BaF3 parental 7.0, KLF5 inhibitor -18.0, aSyn UTR inh -6.8 and Ba/F3 V617F tox 2.3.
Screening COc1cc(/C=N/NC(=O)c2nc(-c3ccccc3)n(-c3ccccc3)n2)ccc1O returned IEC-6 tox 2.2, APP 5UTR inh 12.3, BaF3 parental 3.1, KLF5 inhibitor -17.0, aSyn UTR inh 39.0 and Ba/F3 V617F tox -0.5.
For Cc1oc2c(c1C(=O)c1ccccc1)C(=O)C(=O)c1ccccc1-2 the results were IEC-6 tox 2.2, APP 5UTR inh -91.5, BaF3 parental -3.1, KLF5 inhibitor -102.7, aSyn UTR inh 126.8* and Ba/F3 V617F tox 5.5.
CC(C)Cn1c(=O)c(C(=O)Nc2ccncc2)c(O)c2ccccc21 was read as aSyn UTR inh 65.8*.
`O=C(/C=C/c1ccco1)Oc1cc(Br)cc(/C=N/NC(=O)c2ccccc2O)c1` gave IEC-6 tox 0.8, APP 5UTR inh 63.7*, BaF3 parental 0.1, KLF5 inhibitor -4.9, aSyn UTR inh 95.9* and Ba/F3 V617F tox -4.0.
CCN1/C(=C/c2ccc3cc(C)ccc3[n+]2C)Sc2ccc3sccc3c21 was read as IEC-6 tox 15.8, APP 5UTR inh 19.7, BaF3 parental 62.4*, KLF5 inhibitor -12.4 and Ba/F3 V617F tox 77.9*.
`Cc1nc2ccccc2n1CC(=O)NC(C)C1CC2CCC1C2` (centres undefined) gave IEC-6 tox 3.7, APP 5UTR inh -7.7, BaF3 parental 48.8*, KLF5 inhibitor -3.9, aSyn UTR inh -5.6 and Ba/F3 V617F tox 40.4*.
Screening O=C(Nc1ccc([N+](=O)[O-])cc1)Nc1nc(-c2ccc(Cl)s2)cs1 returned IEC-6 tox -10.5, APP 5UTR inh 56.3*, BaF3 parental 3.7, KLF5 inhibitor 6.4, aSyn UTR inh 91.5* and Ba/F3 V617F tox -2.5.
Screening O=C(Nc1cccc(S(=O)(=O)N2CCCCC2)c1)c1ccc([N+](=O)[O-])o1 returned IEC-6 tox 11.4, APP 5UTR inh 45.0*, BaF3 parental -3.7, KLF5 inhibitor 4.6, aSyn UTR inh -268.3 and Ba/F3 V617F tox 0.8.
For COC(C(=O)N/N=C/c1ccc(OCC(=O)N2CCOCC2)cc1)c1ccccc1 (centres undefined) the results were IEC-6 tox -5.4, KLF5 inhibitor 0.5 and aSyn UTR inh -20.7.
CCOc1ccccc1N(CC(=O)NC1CCCCC1)S(=O)(=O)c1ccc(C)cc1 was read as IEC-6 tox -1.5, KLF5 inhibitor 2.0 and aSyn UTR inh 31.0.
Cc1ccc2cc3c(N)c(C(=O)N4CC(=O)Nc5ccccc54)sc3nc2c1 was read as IEC-6 tox -4.7, APP 5UTR inh 10.4, BaF3 parental 2.0, KLF5 inhibitor -3.6, aSyn UTR inh 82.1* and Ba/F3 V617F tox -5.9.
O=C(O)CCSc1ncnc2sc(-c3ccccc3)cc12 was read as IEC-6 tox 0.7, BaF3 parental -2.2, KLF5 inhibitor 10.0, aSyn UTR inh 88.2* and Ba/F3 V617F tox -6.4.
CC(C)c1ccc(/C=N/Nc2ccc(C(=O)O)cc2)cc1 was read as IEC-6 tox 0.1, APP 5UTR inh -14.6, BaF3 parental 7.2, KLF5 inhibitor 31.6, aSyn UTR inh 85.0* and Ba/F3 V617F tox 7.0.
N#Cc1c(-c2ccccc2)nc(SCc2cccc(Cl)c2)[nH]c1=O was read as IEC-6 tox -1.2, KLF5 inhibitor -31.8 and aSyn UTR inh 11.9.
`Fc1cc(F)cc(NC(=S)N2CCN(c3ncccn3)CC2)c1` gave IEC-6 tox 3.4, APP 5UTR inh 4.7, BaF3 parental 27.2*, KLF5 inhibitor -1.3, aSyn UTR inh 7.5 and Ba/F3 V617F tox 35.9*.
For CCC(=O)N1CCc2cc(S(=O)(=O)CCC(=O)Nc3ccc(CC)cc3)ccc21 the results were IEC-6 tox -2.0, APP 5UTR inh -6.0, BaF3 parental 93.3*, KLF5 inhibitor -45.6, aSyn UTR inh 16.8 and Ba/F3 V617F tox -0.7.
